Shown are actives, neighbours in structure and some others; about 3.9% of the full set was active somewhere.
CCHFV vOTU inh: CCHFV vOTU protease inhibition. Pep-AMC fluorescence. AID 651958. 0.55% of 370,000 active. inhibition, % at 11.5 µM; in the data active = inhibition above about 30%; note: 0% = vehicle wells with enzyme and 100% = no enzyme wells
BoNT A protease: BoNT A light chain protease inhibition | 0.17% of 360,000 active | multiplex microsphere protease substrate cleavage, flow cytometry | inhibition, % at 10 µM; note: plate controls were buffer without enzyme for full effect and enzyme alone for no effect
3CLpro inhibitor: SARS-CoV 3CLpro protease inhibition | P0C6X7 | recombinant SARS-CoV 3CLpro, quenched FRET peptide cleavage | inhibition, % at 6 µM | 0.14% of 290,000 active | AID 1706; in the data active = inhibition above about 12%
Autofluor counter: counter-screen for toxin protease inhibitors: compound fluorescence; compound autofluorescence counterscreen, microsphere flow cytometry; hits give high values; fluorescence intensity (test concentration not listed); 3.1% of 360,000 active; in the data active = fluorescence intensity above about 16000; inconclusive = no clear call, values can overlap the other calls
Anthrax LF prot: blocks Bacillus anthracis lethal factor protease | P15917 | multiplex microsphere protease cleavage assay, LF | inhibition, % at 10 µM | 0.12% of 360,000 active; note: plate controls were buffer without enzyme for full effect and enzyme alone for no effect
Target sequence (P15917 whole entry, looked up): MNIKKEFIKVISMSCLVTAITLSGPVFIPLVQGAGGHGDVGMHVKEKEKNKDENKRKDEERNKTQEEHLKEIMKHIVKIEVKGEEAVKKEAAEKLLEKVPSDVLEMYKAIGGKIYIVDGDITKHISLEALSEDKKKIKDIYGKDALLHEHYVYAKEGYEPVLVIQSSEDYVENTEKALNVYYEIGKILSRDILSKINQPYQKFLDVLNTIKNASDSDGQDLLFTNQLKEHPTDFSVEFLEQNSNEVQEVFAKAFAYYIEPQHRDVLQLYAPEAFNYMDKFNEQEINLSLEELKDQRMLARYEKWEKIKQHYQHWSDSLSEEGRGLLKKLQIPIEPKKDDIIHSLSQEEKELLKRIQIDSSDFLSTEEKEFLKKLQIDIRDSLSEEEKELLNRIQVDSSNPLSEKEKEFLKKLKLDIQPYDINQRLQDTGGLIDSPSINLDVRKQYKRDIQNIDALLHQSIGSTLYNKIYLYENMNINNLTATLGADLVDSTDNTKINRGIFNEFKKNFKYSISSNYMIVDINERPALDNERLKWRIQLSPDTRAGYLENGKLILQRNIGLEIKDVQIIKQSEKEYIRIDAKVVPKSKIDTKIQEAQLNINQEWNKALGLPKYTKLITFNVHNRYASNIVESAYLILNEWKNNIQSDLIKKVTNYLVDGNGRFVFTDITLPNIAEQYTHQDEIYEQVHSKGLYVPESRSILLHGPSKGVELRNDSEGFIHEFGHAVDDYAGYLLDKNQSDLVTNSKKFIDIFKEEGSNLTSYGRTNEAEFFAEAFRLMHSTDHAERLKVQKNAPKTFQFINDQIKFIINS
BoNT F protease: inhibitors of Botulinum neurotoxin F light chain protease; Multiplex microsphere protease cleavage assay, flow cytometry; inhibition, % at 10 µM; 0.22% of 360,000 active; AID 588497; in the data active = inhibition above about 35%, passing the limit was not always enough; inconclusive = no clear call, values can overlap the other calls; note: plate controls were buffer without enzyme for full effect and enzyme alone for no effect
* hit, by the source's call. Cut-off read from the data, not from the text of the source, unless noted: active = inhibition above about 30%; inconclusive = no clear call, values can overlap the other calls; inactive = below that.

For O=C(O)c1ccc(-c2ccccc2)[nH]1 the results were CCHFV vOTU inh 4.2, BoNT A protease 1.8, 3CLpro inhibitor 4.1, Autofluor counter 22282*, Anthrax LF prot -4.2 and BoNT F protease -0.5.
Screening Cc1ccc(F)cc1NC(=O)C1CCCN(c2ncccn2)C1 (stereo unspecified) returned CCHFV vOTU inh 8.5, BoNT A protease -0.2, 3CLpro inhibitor 1.1, Autofluor counter 20027*, Anthrax LF prot -2.3 and BoNT F protease -1.5.
Screening C/C=C/C(=O)N1CCC(C(=O)NCC2COc3ccccc3O2)CC1 (stereo unspecified) returned CCHFV vOTU inh -6.8.
O=C(Nc1ccccc1C(=O)N1CCOCC1)c1noc2c1CCCC2 was read as CCHFV vOTU inh -13.5, BoNT A protease -0.4, 3CLpro inhibitor 1.0, Autofluor counter 9571, Anthrax LF prot -5.6 and BoNT F protease 1.5.
CCCNS(=O)(=O)c1cccc(C(=O)NC2CCCc3ccccc32)c1 (stereo unspecified) was read as CCHFV vOTU inh -0.8, BoNT A protease 1.0, 3CLpro inhibitor 2.5, Autofluor counter 22288*, Anthrax LF prot -0.8 and BoNT F protease 2.6.
`CCOC(=O)CSC1=C(C#N)C(c2ccccc2Cl)C(C(=O)OC)C(=O)N1` (stereo unspecified) gave CCHFV vOTU inh 14.8, BoNT A protease 4.9, 3CLpro inhibitor -0.6, Autofluor counter 20786*, Anthrax LF prot 2.4 and BoNT F protease 10.0.
For Cc1ccc(N2CCN(CC3CC=CCC3)CC2)cc1 (stereo unspecified) the results were CCHFV vOTU inh -7.1, BoNT A protease 2.3, 3CLpro inhibitor 0.8, Autofluor counter 21210*, Anthrax LF prot -2.2 and BoNT F protease 2.7.
CCN(C(=O)C1CCCN(c2nnc(-n3cccc3)s2)C1)c1ccccc1C (stereo unspecified) was read as CCHFV vOTU inh 5.4.
`COC(=O)[C@H]1C[C@@]2(c3ccccc3)c3ccccc3N[C@H]2N1` gave CCHFV vOTU inh 0.6.
`CCCCn1c(=N)n(CC(O)COc2cccc(C)c2)c2ccccc21` (stereo unspecified) gave CCHFV vOTU inh 9.2, BoNT A protease -2.6, 3CLpro inhibitor 2.3, Autofluor counter 23566*, Anthrax LF prot -3.5 and BoNT F protease -5.6.
Screening COc1ccc(C2CC(C(F)(F)F)n3nc(CO)c(Cl)c3N2)cc1OC (stereo unspecified) returned CCHFV vOTU inh -2.9, BoNT A protease -0.5, 3CLpro inhibitor -3.7, Autofluor counter 16477*, Anthrax LF prot -1.3 and BoNT F protease -2.5.
CCN(CC)c1ccc(C=Nn2c(-c3ccc(F)cc3)n[nH]c2=S)c(O)c1 was read as CCHFV vOTU inh 23.8.
`COc1ccc(NC(=O)C2(c3ccccc3)CCCC2)cc1` gave CCHFV vOTU inh 1.9, BoNT A protease -0.7, 3CLpro inhibitor -3.9, Autofluor counter 4149, Anthrax LF prot -9.1 and BoNT F protease -3.0.
`CCOC(=O)Cn1cc(CN2C(C(=O)OC)CN(CCO)CCS2(=O)=O)nn1` (stereo unspecified) gave CCHFV vOTU inh -5.4.
`Cc1cc(C)n(CC(C)NCc2cn[nH]c2-c2ccc(C)c(C)c2)n1` (stereo unspecified) gave CCHFV vOTU inh -10.4, BoNT A protease -5.2, 3CLpro inhibitor -0.8, Autofluor counter 28071*, Anthrax LF prot -4.4 and BoNT F protease 13.0.
For Cc1ccc(OCc2ccc(C(=O)Nc3nccs3)o2)cc1 the results were CCHFV vOTU inh 2.8 and 3CLpro inhibitor -3.8.
For Cc1nnc(SCC(=O)Nc2nc(-c3ccccc3)cs2)n1N the results were CCHFV vOTU inh -19.1, BoNT A protease -1.4, 3CLpro inhibitor -4.4, Autofluor counter 22717*, Anthrax LF prot -3.2 and BoNT F protease -0.7.
Cc1ccc(C2c3c(n[nH]c3C(C)C)C(=O)N2c2ccccc2)cc1 (stereo unspecified) was read as CCHFV vOTU inh 14.3.
Screening Cc1noc(C)c1C(=O)Nc1sc(C)c(-c2ccccc2)c1C#N returned CCHFV vOTU inh -0.9, BoNT A protease inconclusive, 3CLpro inhibitor -2.9, Autofluor counter 22924*, Anthrax LF prot -1.9 and BoNT F protease 2.7.
Screening CCOC(=O)N1CCN(C(=O)/C(=C/c2ccc(OC)cc2)NC(=O)c2ccccc2)CC1 returned CCHFV vOTU inh 16.6, BoNT A protease 0.1, 3CLpro inhibitor 1.9, Autofluor counter 2819, Anthrax LF prot -0.1 and BoNT F protease -13.0.
For CCOCCCNC(=O)C1c2ccccc2C(=O)N2CCc3ccccc3C12 (stereo unspecified) the results were CCHFV vOTU inh -10.5, BoNT A protease 0.9, 3CLpro inhibitor -3.8, Autofluor counter 16166*, Anthrax LF prot -1.6 and BoNT F protease 0.5.
COC(=O)C[C@@H]1CC[C@H]2[C@@H](COc3ccc(NC(=O)c4ccc(Cl)cc4)cc3C(=O)N2C)O1 was read as CCHFV vOTU inh 5.5.
COCCCNC(=S)NNC(=O)c1cccnc1 was read as CCHFV vOTU inh -0.5, BoNT A protease 0.1, 3CLpro inhibitor 1.6, Autofluor counter 20168*, Anthrax LF prot -1.7 and BoNT F protease -1.8.
Screening O=C(CN1C(=O)c2ccccc2S1(=O)=O)N1CCOCC1 returned BoNT A protease 9.5, 3CLpro inhibitor 2.9, Autofluor counter 20391*, Anthrax LF prot -7.5 and BoNT F protease 8.9.
`CS(=O)(=O)N(CC(=O)N1CCCCCC1)Cc1ccc(Cl)cc1` gave CCHFV vOTU inh -2.4, BoNT A protease inconclusive, 3CLpro inhibitor -1.4, Autofluor counter 22456*, Anthrax LF prot -0.7 and BoNT F protease 4.4.
Screening O=S1(=O)c2c(cccc2N2CC[C@@H](O)C2)O[C@@H]2CCN1C2 returned CCHFV vOTU inh -0.4.
`C#CCN(C)S(=O)(=O)c1ccc(N2CCCC2)cc1Br` gave CCHFV vOTU inh 7.3.
Screening O=C(NCc1ccccn1)c1cc2cc(Br)ccc2oc1=O returned BoNT A protease -6.0, 3CLpro inhibitor 5.2, Autofluor counter 25730*, Anthrax LF prot -1.9 and BoNT F protease -10.5.
For Cc1cc(C)c(NC(=O)CN2C(=O)NC3(CCCCC3)C2=O)c(C)c1 the results were CCHFV vOTU inh -3.8, BoNT A protease 0.7, 3CLpro inhibitor -7.3, Autofluor counter 20379*, Anthrax LF prot -0.4 and BoNT F protease 0.4.
Screening CCN(CC)C(=O)c1cccc(-c2ccc(OC)cc2)c1 returned CCHFV vOTU inh 0.2, BoNT A protease 0.9, 3CLpro inhibitor -0.2, Autofluor counter 21818*, Anthrax LF prot -0.7 and BoNT F protease 0.0.
Screening COc1cccc(C(=O)N(Cc2cc3cc(C)ccc3[nH]c2=O)CC2CCCO2)c1 (stereo unspecified) returned CCHFV vOTU inh -5.9, BoNT A protease inconclusive, 3CLpro inhibitor -2.7, Autofluor counter inconclusive, Anthrax LF prot -14.6 and BoNT F protease inconclusive.

Screening data as filed in PubChem.
